Compounds without any hit were thinned out: in the full panel of roughly 83,000, 20% have a hit.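 Testing used 96-well plates and a 48-hour single-concentration exposure. Example: -40 means 40% of the starting cells died.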 Active and inactive are the calls of the source. Rule for the calls: active = growth percent below 10; inactive = the rest.
Experiments:
Test in all cases: NCI-60 one-dose screen, 48 h (100 = growth as untreated, 0 = no growth, -100 = all killed)
Conditions in all cases: 10 µM unless noted
SR leukemia = test system: SR leukemia
RPMI-8226 leukemia = test system: RPMI-8226 leukemia
OVCAR-8 ovarian = test system: OVCAR-8 ovarian
OVCAR-5 ovarian = test system: OVCAR-5 ovarian
OVCAR-4 ovarian = test system: OVCAR-4 ovarian
SK-OV-3 ovarian = test system: SK-OV-3 ovarian
IGROV1 ovarian = test system: IGROV1 ovarian
OVCAR-3 ovarian = test system: OVCAR-3 ovarian
HS 578T breast = test system: HS 578T breast
NCI/ADR-RES ovarian = test system: NCI/ADR-RES ovarian
T-47D breast = test system: T-47D breast
BT-549 breast = test system: BT-549 breast
MDA-MB-435 melanoma = test system: MDA-MB-435 melanoma
SW-620 colon = test system: SW-620 colon
MCF7 breast = test system: MCF7 breast
HCT-116 colon = test system: HCT-116 colon
HCC-2998 colon = test system: HCC-2998 colon
KM12 colon = test system: KM12 colon
MDA-MB-468 breast = test system: MDA-MB-468 breast

Measured: growth

COc1ccc(/C=C2\C(=N)N=C(SCc3nc4ccccc4[nH]3)NC2=O)cc1
inactive: SR leukemia 103% | RPMI-8226 leukemia 95.8% | OVCAR-8 ovarian 107% | OVCAR-5 ovarian 119% | OVCAR-4 ovarian 102% | SK-OV-3 ovarian 116% | IGROV1 ovarian 114% | OVCAR-3 ovarian 110% | HS 578T breast 99.5% | NCI/ADR-RES ovarian 104% | T-47D breast 87.9% | BT-549 breast 106% | MDA-MB-435 melanoma 105% | SW-620 colon 98.8% | MCF7 breast 99.1% | HCT-116 colon 105% | HCC-2998 colon 116% | KM12 colon 105% | MDA-MB-468 breast 119%

O=C(Nc1cccc(-n2cnc3cc(-c4ccc(O)cc4)ccc32)c1)C1CC1
inactive: SR leukemia 21.6% | RPMI-8226 leukemia 25.5% | OVCAR-8 ovarian 17.9% | OVCAR-5 ovarian 41.2% | OVCAR-4 ovarian 49.6% | SK-OV-3 ovarian 35.5% | IGROV1 ovarian 28.2% | NCI/ADR-RES ovarian 24.8% | T-47D breast 30.6% | BT-549 breast 30.8% | SW-620 colon 38.2% | MCF7 breast 24.9% | HCC-2998 colon 28.4% | MDA-MB-468 breast 21%
active: OVCAR-3 ovarian -2.16% | HS 578T breast 9.4% | MDA-MB-435 melanoma -4.17% | HCT-116 colon 9.12% | KM12 colon 0.14%

S=C(NCCc1ccccc1)Nc1ccc(OCc2nc3ccccc3[nH]2)cc1
inactive: SR leukemia 95.7% | RPMI-8226 leukemia 101% | OVCAR-8 ovarian 102% | OVCAR-5 ovarian 105% | OVCAR-4 ovarian 108% | SK-OV-3 ovarian 99.4% | IGROV1 ovarian 113% | OVCAR-3 ovarian 112% | HS 578T breast 109% | NCI/ADR-RES ovarian 110% | T-47D breast 103% | BT-549 breast 109% | MDA-MB-435 melanoma 105% | SW-620 colon 107% | MCF7 breast 95.3% | HCT-116 colon 103% | HCC-2998 colon 114% | KM12 colon 103% | MDA-MB-468 breast 99.5%

O=C1CCCc2cc(OCC(=O)N3CCCCC3)ccc2N1
inactive: SR leukemia 104% | RPMI-8226 leukemia 101% | OVCAR-8 ovarian 104% | OVCAR-5 ovarian 123% | OVCAR-4 ovarian 103% | SK-OV-3 ovarian 111% | IGROV1 ovarian 121% | OVCAR-3 ovarian 110% | HS 578T breast 105% | NCI/ADR-RES ovarian 109% | T-47D breast 108% | BT-549 breast 126% | MDA-MB-435 melanoma 108% | SW-620 colon 106% | MCF7 breast 94% | HCT-116 colon 114% | HCC-2998 colon 122% | KM12 colon 108% | MDA-MB-468 breast 107%

O=C(NN1C(=O)/C(=C/C=C/c2ccc([N+](=O)[O-])o2)SC1=S)c1cccc(O)c1
active: SR leukemia 2.86% | RPMI-8226 leukemia -10.1% | OVCAR-8 ovarian -80.3% | OVCAR-5 ovarian -98.5% | OVCAR-4 ovarian -100% | SK-OV-3 ovarian -80.9% | IGROV1 ovarian -97.9% | OVCAR-3 ovarian -100% | HS 578T breast -14.6% | NCI/ADR-RES ovarian -32.1% | T-47D breast -44.1% | BT-549 breast -96% | MDA-MB-435 melanoma -93.3% | SW-620 colon -71.1% | MCF7 breast -61.9% | HCT-116 colon -77.1% | HCC-2998 colon -94.8% | KM12 colon -92.6% | MDA-MB-468 breast -73.4%

Cn1cc(-c2nnc(N)nc2-c2c[nH]c3ccccc23)c2cccnc21
inactive: SR leukemia 25.2% | RPMI-8226 leukemia 43.5% | OVCAR-8 ovarian 49.7% | OVCAR-5 ovarian 77.8% | OVCAR-4 ovarian 76.8% | SK-OV-3 ovarian 64.6% | IGROV1 ovarian 39.5% | OVCAR-3 ovarian 25.9% | HS 578T breast 41.4% | NCI/ADR-RES ovarian 76.3% | T-47D breast 44.6% | BT-549 breast 34.7% | SW-620 colon 16.5% | MCF7 breast 22.5% | HCT-116 colon 18.2% | HCC-2998 colon 81% | KM12 colon 17.2% | MDA-MB-468 breast 33.4%
active: MDA-MB-435 melanoma -28.9%

Cn1cc(-c2nnc(N)nc2-c2c[nH]c3ccc(Br)cc23)c2cc(Br)cnc21
inactive: SR leukemia 23.8% | RPMI-8226 leukemia 41.6% | OVCAR-8 ovarian 59.4% | OVCAR-5 ovarian 73.8% | OVCAR-4 ovarian 45.6% | SK-OV-3 ovarian 89.2% | IGROV1 ovarian 46.4% | OVCAR-3 ovarian 55.8% | HS 578T breast 59.2% | NCI/ADR-RES ovarian 64.5% | T-47D breast 47.7% | BT-549 breast 50.2% | MDA-MB-435 melanoma 33.6% | SW-620 colon 75.1% | MCF7 breast 29.8% | HCT-116 colon 44.8% | HCC-2998 colon 72.7% | KM12 colon 49.3% | MDA-MB-468 breast 25%

COc1ccc(C2=NN(c3ccccc3)C(c3ccc(OC)c(OCc4ccccc4)c3)C2)cc1OC (configuration not stated)
inactive: SR leukemia 104% | RPMI-8226 leukemia 107% | OVCAR-8 ovarian 96.3% | OVCAR-5 ovarian 110% | OVCAR-4 ovarian 89.8% | SK-OV-3 ovarian 93.4% | IGROV1 ovarian 84.1% | OVCAR-3 ovarian 106% | HS 578T breast 97.7% | NCI/ADR-RES ovarian 103% | T-47D breast 84.4% | BT-549 breast 107% | MDA-MB-435 melanoma 97.2% | SW-620 colon 101% | MCF7 breast 84.9% | HCT-116 colon 74.8% | HCC-2998 colon 107% | KM12 colon 97.7% | MDA-MB-468 breast 101%

COc1ccc(NC(=O)[C@@H](N)Cc2ccccc2)cc1C(=O)Nc1cccc(C2CC(=O)c3c(cc(OC)c(OC)c3OC)O2)c1 (some centres not stated)
inactive: SR leukemia 14.7% | RPMI-8226 leukemia 20.2% | OVCAR-8 ovarian 29.1% | OVCAR-5 ovarian 101% | OVCAR-4 ovarian 54.7% | SK-OV-3 ovarian 152% | IGROV1 ovarian 74.5% | OVCAR-3 ovarian 64% | HS 578T breast 77.6% | NCI/ADR-RES ovarian 39.3% | T-47D breast 25.3% | BT-549 breast 19.8% | MDA-MB-435 melanoma 56.8% | SW-620 colon 50.9% | MCF7 breast 28.1% | HCT-116 colon 45.2% | HCC-2998 colon 114% | KM12 colon 35.1% | MDA-MB-468 breast 44.3%

COc1ccc(C2CC(c3ccc(S(=O)(=O)NCCNc4nc(Nc5ccc(F)cc5)nc(N(C)C)n4)cc3)=Nc3c(N)nc(N)nc3N2)cc1 (configuration not stated)
inactive: RPMI-8226 leukemia 24% | OVCAR-8 ovarian 79.5% | OVCAR-5 ovarian 98.8% | OVCAR-4 ovarian 83.7% | SK-OV-3 ovarian 108% | IGROV1 ovarian 95.7% | OVCAR-3 ovarian 95.4% | HS 578T breast 70.6% | NCI/ADR-RES ovarian 99.9% | T-47D breast 66.2% | BT-549 breast 57.1% | MDA-MB-435 melanoma 83.3% | SW-620 colon 96% | MCF7 breast 47.6% | HCT-116 colon 51.2% | HCC-2998 colon 90.6% | KM12 colon 82.5%
active: SR leukemia 8.79% | MDA-MB-468 breast 8.63%

CN(C)c1nc(NCCNS(=O)(=O)c2ccc(C3=Nc4c(N)nc(N)nc4NC(c4ccc(C(F)(F)F)cc4)C3)cc2)nc(Nc2ccc(F)cc2)n1 (configuration not stated)
inactive: OVCAR-8 ovarian 32.8% | OVCAR-5 ovarian 29.5% | OVCAR-4 ovarian 31.3% | SK-OV-3 ovarian 49.8% | IGROV1 ovarian 35.8% | OVCAR-3 ovarian 23% | HS 578T breast 27.1% | NCI/ADR-RES ovarian 92.9% | BT-549 breast 19.3% | SW-620 colon 11.7%
active: SR leukemia -23.2% | RPMI-8226 leukemia -13.1% | T-47D breast 9.22% | MDA-MB-435 melanoma 9.17% | MCF7 breast -28.2% | HCT-116 colon 2.12% | HCC-2998 colon -32.1% | KM12 colon -4.83% | MDA-MB-468 breast -46.2%

CCCSc1nc(NCCc2c[nH]c3ccccc23)c(C#N)c(-c2ccc(F)cc2)n1
inactive: RPMI-8226 leukemia 38.4% | OVCAR-8 ovarian 65.2% | OVCAR-5 ovarian 82.6% | OVCAR-4 ovarian 70.7% | SK-OV-3 ovarian 72.3% | IGROV1 ovarian 85.8% | OVCAR-3 ovarian 84.9% | HS 578T breast 34.9% | NCI/ADR-RES ovarian 49.5% | T-47D breast 26.4% | BT-549 breast 64.5% | MDA-MB-435 melanoma 72.9% | SW-620 colon 55.7% | MCF7 breast 35.3% | HCT-116 colon 22.6% | HCC-2998 colon 44.4% | KM12 colon 31.3% | MDA-MB-468 breast 44.4%
active: SR leukemia 6.1%

COc1ccc(CCC2c3c(cc4c(c3OC)OCO4)CCN2C)cc1 (configuration not stated)
inactive: HS 578T breast 11%
active: SR leukemia -18.2% | RPMI-8226 leukemia -28.5% | OVCAR-8 ovarian -41.7% | OVCAR-5 ovarian -16.5% | OVCAR-4 ovarian 9.34% | SK-OV-3 ovarian -37.6% | IGROV1 ovarian -52.4% | OVCAR-3 ovarian -21.2% | NCI/ADR-RES ovarian -54.5% | T-47D breast -43.1% | BT-549 breast -69.9% | MDA-MB-435 melanoma -66.2% | SW-620 colon -78.1% | MCF7 breast -82.3% | HCT-116 colon -58.3% | HCC-2998 colon -78.8% | KM12 colon -37.3% | MDA-MB-468 breast -81.5%
